Screening results from PubChem BioAssay.
Spn MK inh = blocks S. pneumoniae mevalonate kinase; purified MK, PK/LDH-coupled NADH absorbance 340 nm; inhibition, % at 10 µM; actives 0.48% (n = 65,000);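 active means ranked among the strongest by inhibition in the single 10 µM screen, a fixed top-ranked set picked for dose follow-up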
PMK inhibit = inhibitors of Streptococcus pneumoniae phosphomevalonate kinase; purified PMK, PK/LDH-coupled NADH absorbance 340 nm; inhibition, % at 10 µM; actives 0.49% (n = 65,000);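 active means top-ranked compounds by inhibition in the single 10 µM screen, taking a fixed number of the strongest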
Spn DPM-DC inh = blocks S. pneumoniae diphosphomevalonate decarboxylase; actives 0.49% (n = 65,000); calls only at 10 µM; purified DPM-DC, PK/LDH coupled NADH fluorescence; AID 556;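 active means the 320 compounds with the highest percent inhibition in the single-dose primary screen, excluding strongly autofluorescent ones, cut at about 32% in these data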;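 further: kinetic rate of NADH fluorescence loss reporting ADP formed by the decarboxylase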
NADH enzymes = blocks coupling enzymes of NAD/NADH assays | actives 0.02% (n = 65,000) | AID 774 | coupled PK/LDH NADH assays, four targets | IC50, µM (series often up to 10 µM);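 active means single-dose screening hits from any of four coupled enzyme assays that gave an IC50 when retested across doses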;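 further: the DPM-DC format reads NADH fluorescence rather than 340 nm absorbance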
Fluor 339 460 = intrinsic fluorescence of library compounds, ex339/em460 – biochemical, MLSMR library, data from DPM-DC assay, artefact control, profiling panel | compound autofluorescence, ex339/em460 nm, NADH buffer; active compounds read high; 1 = no-compound wells, NADH background | actives 5.5% (n = 65,000) | fluorescence fold increase at 10 µM;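 active means at 10 µM, mean starting fluorescence two-fold or more over control wells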;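 further: signal is the first read of a kinetic run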
A340 absorber = compounds absorbing at 340 nm; compound absorbance at 340 nm, fold over control; fold change at 10 µM; 65,000 tested, under 10 active;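 active means at 10 µM dose, initial 340 nm absorbance at least 2 fold that of control wells; inactive means change under 2 fold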;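 further: initial absorbance extrapolated from kinetic A340 decline of NADH oxidation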
Each line names hits and unclear results; the compound was inactive in the other large screens. Hits are enriched below; roughly 6.8% of the tested compounds scored in any of these assays.

O=C(NCC1CCCO1)c1ccc2c(c1)OCO2 (centres undefined)	none
CCCc1cc(=O)[nH]c(SCC(=O)Nc2cc3c(cc2C(C)=O)OCO3)n1	Fluor 339 460 2.1
COc1ccc2c(c1)c(=O)oc1cc(OCC(=O)N3CCCC(C)C3)ccc12 (centres undefined)	Fluor 339 460 3.9 (not shown: Spn DPM-DC inh)
Cc1ccc(C)c(N(CC(=O)NC2CCCC2)C(=O)CCCC(=O)Nc2ccccn2)c1	PMK inhibit 48
O=C(O)c1cc(NCc2cccs2)ccc1N1CCOCC1	Fluor 339 460 2.4
Cc1occc1C(=O)NC1CCCCCC1	none
O=C(NCCn1ccc2ccccc21)c1ccc2c(c1)OCO2	Fluor 339 460 2.13 (not shown: Spn DPM-DC inh)
CC(c1ccccc1)N1C(=O)c2ccc(C(=O)NCc3ccco3)cc2C1=O (centres undefined)	none
CCOc1cccc(-c2nc(C(N)=O)c3[nH]c(=O)n(-c4cccc(Cl)c4)c3n2)c1O	none
CCN(CC)c1ccc(-c2nc3cnccc3n2C)cc1	Fluor 339 460 2.5
O=C(NCc1ccccc1)C1CCN(S(=O)(=O)c2cccc3cccnc23)CC1	none
COc1ccc(-n2c(NC(=O)c3ccco3)c(C#N)c3nc4ccccc4nc32)cc1	Spn DPM-DC inh active, Fluor 339 460 3
CCOC(=O)c1nc2sc3c(c2c(=O)[nH]1)CCCC3	Fluor 339 460 2.5 (not shown: Spn DPM-DC inh)
CCCCOc1ccc(C(=O)OC(C)CN(C)C)cc1 (centres undefined)	Fluor 339 460 5 (not shown: Spn DPM-DC inh)
COc1ccc(OC)c(NC(=O)c2cn(C)c(=O)c3cc(OC)c(OC)cc23)c1	none
N#Cc1nc(-c2cccs2)oc1NCc1ccc2c(c1)OCO2	Fluor 339 460 2.4 (not shown: Spn DPM-DC inh)
N#Cc1c(NCCCO)nc(NCc2ccccc2)c2c1CCN(Cc1ccccc1)C2	Spn DPM-DC inh active, Fluor 339 460 2.4
COc1ccc(-n2nc(C(=O)NCC(=O)NCC3CCCO3)c3ccccc3c2=O)c(OC)c1 (centres undefined)	none
COCCCn1c(=N)c(C(=O)NCC2CCCO2)cc2c(=O)n3ccccc3nc21 (centres undefined)	Fluor 339 460 4.9 (not shown: Spn DPM-DC inh)
Cc1ccc(/C(O)=C2\C(=O)C(=O)N(CCCN(C)C)C2c2ccccn2)cc1 (centres undefined)	none
CCCCC(=O)Nc1cc(N(C)C)nc2ccccc12	Fluor 339 460 3.82 (not shown: Spn DPM-DC inh)
CC(=O)c1c(C(C)=O)c(C)n(CCCCn2c(C)c(C(C)=O)c(C(C)=O)c2C)c1C	none
c1ccc(Cn2nnc3c(Nc4ccc5c(c4)OCO5)nc(C4CC4)nc32)cc1	Fluor 339 460 3.7 (not shown: Spn DPM-DC inh)
CCOC(=O)N1CCN(C(=O)c2cc3c(=O)[nH]c4ccccc4c3s2)CC1	Fluor 339 460 3.7 (not shown: Spn DPM-DC inh)
CCCC(=O)Nc1ccc2oc(-c3ccc(OC)c(Br)c3)nc2c1	Fluor 339 460 3.67 (not shown: Spn DPM-DC inh)
Fc1cccc(Nc2ncnc3c2cnn3-c2ccccc2)c1	none
O=C(NC12CC3CC(CC(C3)C1)C2)C1=COCCO1	none
O=c1[nH]c(NCCO)nc2c1C1(CCCCC1)Cc1ccccc1-2	Fluor 339 460 3.88 (not shown: Spn DPM-DC inh)
CCC(=O)n1nc(NCc2ccc(OC)c(OC)c2)nc1NCc1ccc(OC)c(OC)c1	none
CCOC(=O)N1CCC(NC(=O)CSc2cc(=O)n(C)c3ccccc23)CC1	PMK inhibit 42, Spn DPM-DC inh active
COC(=O)c1ccc(Oc2nc3c(c(=O)n(C)c(=O)n3C)n2CCC(C)C)cc1	none
CCCN1CCN(C(c2cc3cc4c(cc3[nH]c2=O)OCO4)c2nnnn2C(C)(C)C)CC1 (centres undefined)	Fluor 339 460 3.89 (not shown: Spn DPM-DC inh)
Cc1cc(NCCN2CCOCC2)n2nc(C)c(-c3ccc(Cl)cc3)c2n1	Fluor 339 460 2.4
O=C(NCc1ccccc1)C1C2C=CC3(CN(Cc4cccnc4)C(=O)C13)O2 (centres undefined)	PMK inhibit 27
CCOc1cc(CNc2ccc3[nH]c(=O)[nH]c3c2)ccc1OCC(=O)NC(C)(C)C	Fluor 339 460 3.8 (not shown: Spn DPM-DC inh)
CCn1c(=O)c(C(=O)Nc2nc3ccccc3[nH]2)c(O)c2ccccc21	Fluor 339 460 2.42
Cc1cc(OCC(=O)NCCO)ccc1Cl	none
O=C(CN1CCN(c2ncccn2)CC1)NCCC1=CCCCC1	Spn MK inh 49.0
CCCOc1ccc(/C(O)=C2/C(=O)C(=O)N(CCN(CC)CC)C2c2ccncc2)cc1 (centres undefined)	none
CSc1ccc(C2Nc3ccccc3-c3cc(C)nn32)cc1 (centres undefined)	Fluor 339 460 2
Cc1cc(=O)oc2cc(OCC#N)ccc12	none (not shown: Spn DPM-DC inh)
O=S(=O)(c1cccc(-c2cn3cccnc3n2)c1)N1CCCCCC1	Fluor 339 460 3.6 (not shown: Spn DPM-DC inh)
